Test results reported in article PMC5540273 (PLoS ONE, 2017).

Assays:
Conditions in all cases: concentration: 1 μM,replicates: in singlicate; n = 1
[1] = tested on: NEK11
[2] = tested on: NEK1
[3] = tested on: NEK2
[4] = tested on: NEK3
[5] = tested on: NEK4
[6] = tested on: NEK5
[7] = tested on: NEK6
[8] = tested on: NEK7
[9] = tested on: NEK9
[10] = tested on: T1, NIK
T1 construct: gene MAP3K14

[11] = tested on: T2, NIM1
T2 construct: gene MGC42105

[12] = tested on: NLK
[13] = tested on: T3, OSR1
T3 construct: gene OXSR1

[14] = tested on: PAK1
[15] = tested on: PAK2
[16] = tested on: PAK3
[17] = tested on: PAK4
[18] = tested on: PAK6
[19] = tested on: PAK7
[20] = tested on: T4, PCTK1
T4 construct: gene CDK16
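Note: KINOMEscan kinase panel screen.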

CC(C)N1C(=O)Cc2cc(Nc3ncc(C(F)(F)F)c(NCc4cccc(S(C)(=O)=O)c4)n3)ccc21
%Inh [1]: 0%
%Inh [2]: 0%
%Inh [3]: 0%
%Inh [4]: 37%
%Inh [5]: 0%
%Inh [6]: 1%
%Inh [7]: 0%
%Inh [8]: 12%
%Inh [9]: 2%
%Inh [10]: 0%
%Inh [11]: 51%
%Inh [12]: 0%
%Inh [13]: 5%
%Inh [14]: 8%
%Inh [15]: 0%
%Inh [16]: 19%
%Inh [17]: 7%
%Inh [18]: 6%
%Inh [19]: 25%
%Inh [20]: 0%

CNC(=O)c1ccccc1Sc1ccc2c(/C=C/c3ccccn3)n[nH]c2c1
%Inh [1]: 0%
%Inh [2]: 0%
%Inh [3]: 5%
%Inh [4]: 32%
%Inh [5]: 0%
%Inh [6]: 11%
%Inh [7]: 0%
%Inh [8]: 26%
%Inh [9]: 1%
%Inh [10]: 0%
%Inh [11]: 8%
%Inh [12]: 100%
%Inh [13]: 0%
%Inh [14]: 9%
%Inh [15]: 8%
%Inh [16]: 0%
%Inh [17]: 2%
%Inh [18]: 10%
%Inh [19]: 40%

Cl.Oc1cc(-c2nc(-c3ccccc3)[nH]c2-c2ccncc2)ccc1Cl [SB-386023]
%Inh [1]: 18%
%Inh [2]: 0%
%Inh [3]: 0%
%Inh [4]: 0%
%Inh [5]: 10%
%Inh [6]: 0%
%Inh [7]: 28%
%Inh [8]: 14%
%Inh [9]: 0%
%Inh [10]: 1%
%Inh [11]: 0%
%Inh [12]: 90%
%Inh [13]: 8%
%Inh [14]: 0%
%Inh [15]: 20%
%Inh [16]: 0%
%Inh [17]: 0%
%Inh [18]: 5%
%Inh [19]: 1%
%Inh [20]: 0%

C[C@H]1Oc2cc(cnc2N)-c2c(nn(C)c2C#N)CN(C)C(=O)c2ccc(F)cc21
%Inh [1]: 0%
%Inh [2]: 0%
%Inh [3]: 22%
%Inh [4]: 29%
%Inh [5]: 0%
%Inh [6]: 0%
%Inh [7]: 0%
%Inh [8]: 28%
%Inh [9]: 3%
%Inh [10]: 3%
%Inh [11]: 0%
%Inh [12]: 5%
%Inh [13]: 0%
%Inh [14]: 8%
%Inh [15]: 9%
%Inh [16]: 36%
%Inh [17]: 14%
%Inh [18]: 2%
%Inh [19]: 11%
%Inh [20]: 0%

Cc1ccc(-n2nc(C(C)(C)C)cc2NC(=O)Nc2ccc(OCCN3CCOCC3)c3ccccc23)cc1 [GW839464]
%Inh [1]: 0%
%Inh [2]: 2%
%Inh [3]: 0%
%Inh [4]: 9%
%Inh [5]: 0%
%Inh [6]: 21%
%Inh [7]: 0%
%Inh [8]: 0%
%Inh [9]: 0%
%Inh [10]: 0%
%Inh [11]: 0%
%Inh [13]: 0%
%Inh [14]: 0%
%Inh [15]: 0%
%Inh [16]: 35%
%Inh [17]: 10%
%Inh [18]: 12%
%Inh [19]: 0%
%Inh [20]: 0%

C[C@@H](Oc1cc(-c2cnn(C3CCNCC3)c2)cnc1N)c1c(Cl)ccc(F)c1Cl
%Inh [1]: 0%
%Inh [2]: 0%
%Inh [3]: 0%
%Inh [4]: 24%
%Inh [5]: 20%
%Inh [6]: 0%
%Inh [7]: 14%
%Inh [8]: 35%
%Inh [9]: 26%
%Inh [10]: 0%
%Inh [11]: 8%
%Inh [12]: 0%
%Inh [13]: 36%
%Inh [14]: 12%
%Inh [15]: 9%
%Inh [16]: 0%
%Inh [17]: 12%
%Inh [18]: 0%
%Inh [19]: 0%
%Inh [20]: 25%

Cc1cc(C(=O)Nc2ccc(Oc3ccc4nc(NC(=O)C5CC5)cn4n3)cc2)nn1-c1ccccc1
%Inh [1]: 0%
%Inh [2]: 1%
%Inh [3]: 10%
%Inh [4]: 0%
%Inh [5]: 0%
%Inh [6]: 0%
%Inh [7]: 10%
%Inh [8]: 0%
%Inh [9]: 0%
%Inh [10]: 0%
%Inh [11]: 0%
%Inh [12]: 2%
%Inh [13]: 0%
%Inh [14]: 0%
%Inh [15]: 0%
%Inh [16]: 3%
%Inh [17]: 0%
%Inh [18]: 15%
%Inh [19]: 0%
%Inh [20]: 0%

COc1ccc(C[C@@H](CN)NC(=O)c2cc(Br)c(-c3ccnc4[nH]ccc34)s2)cc1.Cl.Cl [GSK1389063]
%Inh [1]: 14%
%Inh [2]: 0%
%Inh [3]: 29%
%Inh [4]: 22%
%Inh [5]: 1%
%Inh [6]: 19%
%Inh [7]: 0%
%Inh [8]: 0%
%Inh [9]: 0%
%Inh [10]: 37%
%Inh [11]: 13%
%Inh [12]: 0%
%Inh [13]: 34%
%Inh [14]: 78%
%Inh [15]: 62%
%Inh [16]: 93.9%
%Inh [17]: 89%
%Inh [18]: 89%
%Inh [19]: 98.7%
%Inh [20]: 16%

Cc1occc1-c1nc(N)c(OC[C@@H](N)Cc2c[nH]c3ccccc23)cc1-c1cc2c(C)n[nH]c2cn1 [GSK1660450]
%Inh [1]: 0%
%Inh [2]: 46%
%Inh [3]: 6%
%Inh [4]: 0%
%Inh [5]: 0%
%Inh [6]: 29%
%Inh [7]: 0%
%Inh [8]: 100%
%Inh [9]: 67%
%Inh [10]: 78%
%Inh [11]: 74%
%Inh [12]: 17%
%Inh [13]: 13%
%Inh [14]: 97.8%
%Inh [15]: 86%
%Inh [16]: 75%
%Inh [17]: 0%
%Inh [18]: 11%
%Inh [19]: 9%
%Inh [20]: 10%

NC(=O)c1cc(-c2ccccc2)cc2c(C3CCNCC3)c[nH]c12 [GSK301362]
%Inh [1]: 0%
%Inh [2]: 0%
%Inh [3]: 10%
%Inh [4]: 7%
%Inh [5]: 4%
%Inh [6]: 12%
%Inh [7]: 0%
%Inh [8]: 3%
%Inh [9]: 21%
%Inh [10]: 0%
%Inh [11]: 15%
%Inh [12]: 28%
%Inh [13]: 14%
%Inh [14]: 30%
%Inh [15]: 27%
%Inh [16]: 38%
%Inh [17]: 0%
%Inh [18]: 0%
%Inh [19]: 4%
%Inh [20]: 9%

CN(C)CCOc1ccc(-c2cc(-c3c[nH]nc3-c3ccccn3)ccn2)cc1 [GW835314]
%Inh [1]: 25%
%Inh [2]: 0%
%Inh [3]: 3%
%Inh [4]: 33%
%Inh [5]: 0%
%Inh [6]: 0%
%Inh [7]: 10%
%Inh [8]: 8%
%Inh [9]: 11%
%Inh [10]: 44%
%Inh [11]: 10%
%Inh [12]: 0%
%Inh [13]: 0%
%Inh [14]: 0%
%Inh [15]: 0%
%Inh [16]: 24%
%Inh [17]: 0%
%Inh [18]: 90%
%Inh [19]: 4%
%Inh [20]: 3%

CCN(CC)CCOc1ccc(Nc2ncc3cc(-c4c(Cl)cccc4Cl)c(=O)n(C)c3n2)cc1 [SB-601273]
%Inh [1]: 98.5%
%Inh [2]: 34%
%Inh [3]: 99.5%
%Inh [4]: 26%
%Inh [5]: 0%
%Inh [6]: 35%
%Inh [7]: 44%
%Inh [8]: 0%
%Inh [9]: 20%
%Inh [10]: 31%
%Inh [11]: 96.4%
%Inh [12]: 99.3%
%Inh [13]: 16%
%Inh [14]: 82%
%Inh [15]: 17%
%Inh [16]: 47%
%Inh [17]: 53%
%Inh [18]: 41%
%Inh [20]: 0%

O=C(NCCCN1CCOC1=O)c1cnc(NCc2cc(Cl)ccc2Cl)nc1NC1CCCC1
%Inh [1]: 0%
%Inh [2]: 0%
%Inh [3]: 7%
%Inh [4]: 31%
%Inh [5]: 0%
%Inh [6]: 0%
%Inh [7]: 7%
%Inh [8]: 22%
%Inh [9]: 0%
%Inh [10]: 16%
%Inh [11]: 2%
%Inh [12]: 17%
%Inh [13]: 0%
%Inh [14]: 9%
%Inh [15]: 17%
%Inh [16]: 0%
%Inh [17]: 18%
%Inh [18]: 16%
%Inh [19]: 2%
%Inh [20]: 0%

Cc1n[nH]c2ccc(-c3cc(OC[C@@H](N)Cc4ccccc4)cnc3-c3ccoc3)cc12.O=C(O)C(F)(F)F.O=C(O)C(F)(F)F [GSK507358]
%Inh [1]: 0%
%Inh [2]: 1%
%Inh [3]: 0%
%Inh [4]: 0%
%Inh [5]: 0%
%Inh [6]: 0%
%Inh [7]: 0%
%Inh [8]: 11%
%Inh [9]: 30%
%Inh [10]: 87%
%Inh [11]: 20%
%Inh [12]: 3%
%Inh [13]: 12%
%Inh [14]: 88%
%Inh [15]: 40%
%Inh [16]: 27%
%Inh [17]: 0%
%Inh [18]: 3%
%Inh [19]: 56%
%Inh [20]: 4%

Nc1nc(Nc2ccccc2)cc(-c2ccc3c(N)n[nH]c3c2)n1 [GSK2225749]
%Inh [1]: 11%
%Inh [2]: 0%
%Inh [3]: 14%
%Inh [4]: 0%
%Inh [5]: 5%
%Inh [6]: 0%
%Inh [7]: 0%
%Inh [8]: 0%
%Inh [9]: 11%
%Inh [10]: 20%
%Inh [11]: 15%
%Inh [12]: 3%
%Inh [13]: 14%
%Inh [14]: 27%
%Inh [15]: 9%
%Inh [16]: 0%
%Inh [17]: 0%
%Inh [18]: 0%
%Inh [19]: 0%
%Inh [20]: 0%

Cc1cc2cn[nH]c2cc1-c1cccc2c(N)c(C(N)=O)nnc12
%Inh [1]: 27%
%Inh [2]: 0%
%Inh [3]: 12%
%Inh [4]: 33%
%Inh [5]: 18%
%Inh [6]: 2%
%Inh [7]: 17%
%Inh [8]: 0%
%Inh [9]: 15%
%Inh [10]: 40%
%Inh [11]: 27%
%Inh [12]: 0%
%Inh [13]: 48%
%Inh [14]: 24%
%Inh [15]: 10%
%Inh [16]: 85%
%Inh [17]: 16%
%Inh [18]: 12%
%Inh [19]: 0%
%Inh [20]: 26%

C[C@@H]1CCN(C(=O)CC#N)C[C@@H]1N(C)c1ncnc2[nH]ccc12
%Inh [1]: 0%
%Inh [2]: 0%
%Inh [3]: 19%
%Inh [4]: 23%
%Inh [5]: 0%
%Inh [6]: 0%
%Inh [7]: 0%
%Inh [8]: 9%
%Inh [9]: 0%
%Inh [10]: 0%
%Inh [11]: 7%
%Inh [12]: 12%
%Inh [13]: 0%
%Inh [14]: 0%
%Inh [15]: 0%
%Inh [16]: 1%
%Inh [17]: 0%
%Inh [18]: 0%
%Inh [19]: 0%
%Inh [20]: 0%

Cl.Cl.NC[C@H](Cc1ccc(C(F)(F)F)cc1)NC(=O)c1cc(Br)c(-c2ccnc3[nH]ccc23)s1 [GSK1487252]
%Inh [1]: 0%
%Inh [2]: 15%
%Inh [3]: 0%
%Inh [4]: 23%
%Inh [5]: 4%
%Inh [6]: 4%
%Inh [7]: 0%
%Inh [8]: 0%
%Inh [9]: 3%
%Inh [10]: 0%
%Inh [11]: 4%
%Inh [12]: 0%
%Inh [13]: 0%
%Inh [14]: 37%
%Inh [15]: 33%
%Inh [16]: 83%
%Inh [17]: 0%
%Inh [18]: 25%
%Inh [19]: 33%
%Inh [20]: 0%

Cc1ccc2c(-c3ccncc3)c(-c3ccc(F)cc3)nn2c1.Cl [GW461484]
%Inh [1]: 21%
%Inh [2]: 0%
%Inh [3]: 0%
%Inh [4]: 0%
%Inh [5]: 11%
%Inh [6]: 4%
%Inh [7]: 0%
%Inh [8]: 0%
%Inh [9]: 0%
%Inh [10]: 4%
%Inh [11]: 13%
%Inh [12]: 91.3%
%Inh [13]: 0%
%Inh [14]: 29%
%Inh [15]: 30%
%Inh [16]: 19%
%Inh [17]: 0%
%Inh [18]: 7%
%Inh [19]: 4%
%Inh [20]: 0%
